This is a sample that favours compounds with a hit; in the whole collection about 21% have one here.
TDP1 cell CPT = DT40-hTDP1 cell growth loss with CPT; Potency, µM (doses to about 46.2 µM), for inactives: at the top dose activity change, negative = growth inhibition, usual class: inhibitors; 420,000 compounds, 12% hits; AID 686979; chicken DT40 Tdp1-/-;hTDP1 cells + 20 nM CPT, ATP luminescence, 48 h; further: potency means the concentration at half of the fitted maximal effect; on the % scale 0 is the no-effect control and ±100 the full control effect; nearly all actives have a fitted effect of over 55% in size
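Chicken DT40 Tdp1-/- cells stably complemented with human TDP1 were seeded at 400 cells/well in medium containing 20 nM camptothecin, exposed to pin-transferred compounds, and grown at 37 °C for at least 48 hr. Viability was read as ATP luminescence.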
TDP1 cell noCPT = qHTS for Inhibitors of human tyrosyl-DNA phosphodiesterase 1 (TDP1): qHTS in cells in absence of CPT; 420,000 compounds, 15% hits; Potency, µM (doses to about 46.2 µM), for inactives: top-dose activity change, negative = growth inhibition, actives largely listed as inhibitors; DT40 Tdp1-/- hTDP1 cells, no CPT, ATP luminescence, 48 h; AID 686978, 2013; further: potency means the concentration at half of the fitted maximal effect; on the % scale 0 is the no-effect control and ±100 the full control effect; nearly all actives have a fitted effect of over 55% in size
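No-CPT arm: Tdp1-/-;hTDP1 DT40 cells (400/well) plus compounds, incubated ≥48 hr at 37 °C. Readout CellTiter-Glo luminescence.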
ClpP mod = qHTS Assay for Activators of ClpP; Potency, µM (highest dose often 57.5 µM), inactives show at the highest dose activity change, negative = active; ATP-dependent Clp protease proteolytic subunit (Bacillus subtilis (strain 168)), P80244; 340,000 compounds, 1.9% hits; purified B. subtilis ClpP, FRET peptide cleavage, 20 min; active means well fitted falling curve with a large enough effect; inconclusive means small, poorly fitted or top-dose-only effect; inactive means no such curve, though single readings can be large or run the other way; further: potency means the concentration at half of the fitted maximal effect; the source files actives as falling curves though it sought activators and does not explain the sign; nearly all actives have a fitted effect of over 65% in size
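Buffer: 100 mM Tris/HCl pH8, 100 mM KCl, 0.05% low protease BSA, 2.5% glycerol, 0.01% Tween-20. ClpP 10 microg/mL final; 20 min RT; delta FRET normalized to ADEP and DMSO controls.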
IL-1B inflam inh = blocks inflammasome-driven IL-1 beta release | THP-1 LPS/ATP IL-1B secretion, AlphaLISA, 16 h; active compounds read low | activity change, % at 57.5 µM | 360,000 compounds, 4.7% hits | AID 743279; in the data active means activity change below about -50%; inconclusive means mostly about -30% to -49%; further: on the % scale 0 is the no-effect control and ±100 the full control effect
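THP-1 cells pretreated 1 hr with compounds (up to 57.5 uM final), then stimulated with LPS (250 ng/mL final) plus ATP (1.25 mM final); secreted IL-1B measured by AlphaLISA after 16 hr, decreased signal indicating inhibition.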
DRD3 antagonist = D3 dopamine receptor (human) antagonism; AID 652054; D3R cells, DiscoveRx beta-arrestin luminescence, antagonist mode; active compounds read low; 360,000 compounds, 2.5% hits; max response, negative = inhibition, %; P35462; in the data active means max response below about -50%; inconclusive means no clear call, values can overlap the other calls; further: on the % scale 0 is the no-effect control and ±100 the full control effect
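Cells expressing the human receptor were seeded at 1500 cells/well, incubated overnight at 37 degrees C in 5% CO2, then exposed to library compounds with dopamine controls for 90 minutes at 37 degrees C before luminescent detection.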
DRD3 agonist = D3 dopamine receptor (human) agonism; D3R DiscoveRx beta-arrestin cells, luminescence, 90 min; max activation, %; 410,000 compounds, 0.58% hits; AID 652048; in the data active means max activation above about 30%; further: 0% is about no effect
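Cells at 1500/well, incubated overnight, then treated with pinned compounds (dopamine as control) for 90 min at 37 degrees C. DiscoveRx reagent added for 30 - 60 minutes at room temperature; luminescence read.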
Active calls of the source: *; [ ] = another dose, or the depositor's remark. Unless noted, the call rests on the fitted dose curve; in most records, active means well fitted inhibition curve with a large enough effect; inconclusive means small, poorly fitted or top-dose-only effect; inactive means flat fitted curve, though single readings scatter.

COc1cc(C2C(C#N)=C(N)Oc3n[nH]c(C)c32)ccc1OC(=O)c1ccccc1 (stereo not drawn) was read as TDP1 cell CPT -17%, TDP1 cell noCPT -15%, ClpP mod 1%, IL-1B inflam inh -12, DRD3 antagonist -11 and DRD3 agonist 0.
For COc1cccc(S(=O)(=O)N(C)C[C@@H]2Oc3cc(Br)ccc3S(=O)(=O)N([C@@H](C)CO)C[C@@H]2C)c1 the results were TDP1 cell CPT inconclusive, TDP1 cell noCPT 26µM*, ClpP mod -1%, IL-1B inflam inh -11, DRD3 antagonist -10 and DRD3 agonist -4.
Cc1ccccc1NC(=O)Cn1c(=O)n(CCC(=O)N2CCc3ccccc3C2)c(=O)c2ccccc21 was read as TDP1 cell CPT 16µM*, TDP1 cell noCPT 15µM*, ClpP mod -21% and DRD3 agonist -9.
For COc1ccc(OC)c(NC(=O)N2CCN(S(=O)(=O)c3ccc4c(ccn4C)c3)CC2)c1 the results were ClpP mod -19% and DRD3 agonist -14.
Screening CCO[C@@H]1OC(C(=O)N2CCN(Cc3ccc4c(c3)OCO4)CC2)=C[C@H](c2csc3ccccc23)[C@H]1CCCO returned TDP1 cell CPT -89%, TDP1 cell noCPT 23µM*, ClpP mod 1%, IL-1B inflam inh inconclusive, DRD3 antagonist -24 and DRD3 agonist -18.
Screening CC1CCC(NC(=O)CCNC(=O)c2ccccc2)CC1 (stereo not drawn) returned TDP1 cell CPT 1%, TDP1 cell noCPT 2%, ClpP mod 0%, IL-1B inflam inh -19, DRD3 antagonist -7 and DRD3 agonist -11.
CCCCNC(=O)c1cnc2sc(N3CCCCCC3)nn2c1=O was read as TDP1 cell CPT inconclusive, TDP1 cell noCPT inconclusive, ClpP mod 25µM* and DRD3 agonist -7.
Screening Cc1cc(NC(=O)CNCC(c2ccccc2)N(C)C)c([N+](=O)[O-])cc1C (stereo not drawn) returned TDP1 cell CPT 5%, TDP1 cell noCPT 1%, ClpP mod 1%, IL-1B inflam inh -8, DRD3 antagonist -54* and DRD3 agonist 3.
COC(=O)c1c(NC(NC(=O)C(C)C)C(Cl)(Cl)Cl)sc2c1CCC2 (stereo not drawn) was read as TDP1 cell CPT 16µM*, TDP1 cell noCPT 13µM*, ClpP mod inconclusive, IL-1B inflam inh 20, DRD3 antagonist inconclusive and DRD3 agonist 1.
For CCC1(c2ccccc2)NC(=O)N(CC(=O)Nc2ccc(S(N)(=O)=O)cc2)C1=O (stereo not drawn) the results were TDP1 cell CPT 6%, TDP1 cell noCPT 2%, IL-1B inflam inh 15, DRD3 antagonist -14 and DRD3 agonist -4.
CC(=O)c1cc2cccc(OC3(C)CCN(Cc4ccc5ccccc5c4)C3)c2o1 (stereo not drawn) was read as TDP1 cell CPT 18µM*, TDP1 cell noCPT inconclusive, ClpP mod -17%, IL-1B inflam inh -3, DRD3 antagonist -70* and DRD3 agonist -16.
Screening COc1ccc(C=C2CCC3C(=O)CCCC3(C)C2=O)cc1 (stereo not drawn) returned TDP1 cell CPT -1%, TDP1 cell noCPT inconclusive, ClpP mod 0%, IL-1B inflam inh -18, DRD3 antagonist -15 and DRD3 agonist 0.
Screening CC1=C(C(=O)Nc2cccnc2)C(c2ccc(C)cc2)n2nc(SCc3ccccc3F)nc2N1 (stereo not drawn) returned TDP1 cell CPT -3%, TDP1 cell noCPT -11%, ClpP mod 0% and DRD3 agonist -8.
For O=C(Nc1c(C(=O)N2CCOCC2)cnn1-c1ccccc1)c1cccc(F)c1 the results were TDP1 cell CPT -14%, TDP1 cell noCPT -24%, ClpP mod 1%, IL-1B inflam inh -6, DRD3 antagonist -5 and DRD3 agonist -2.
O=S(=O)(c1ccc(Br)cc1)c1nc(-c2ccco2)oc1SCc1ccccc1Cl was read as TDP1 cell CPT 16µM*, TDP1 cell noCPT inconclusive, ClpP mod -4% and DRD3 agonist -5.
For Cc1cn2c(=O)c(S(=O)(=O)Nc3ccc(OC(F)(F)F)cc3)c(C)nc2s1 the results were TDP1 cell CPT 21µM*, TDP1 cell noCPT 23µM*, ClpP mod -1% and DRD3 agonist 7.
`CC(C)C1N(c2ccccc2)C(N)=C(C#N)C1(C#N)C#N` (stereo not drawn) gave TDP1 cell CPT inconclusive, TDP1 cell noCPT 23µM*, ClpP mod -1%, IL-1B inflam inh -14, DRD3 antagonist 59 and DRD3 agonist 3.
`Cc1ccc(N2CCN(C(=O)c3nn(C)c4c3CS(=O)(=O)c3ccccc3-4)CC2)c(C)c1` gave TDP1 cell CPT 18µM*, TDP1 cell noCPT 21µM*, ClpP mod 1%, IL-1B inflam inh -21, DRD3 antagonist 20 and DRD3 agonist 5.
Screening Fc1ccccc1-c1nc(-c2ccc(Br)o2)no1 returned TDP1 cell CPT 4%, TDP1 cell noCPT 1%, ClpP mod 1%, IL-1B inflam inh 9, DRD3 antagonist -7 and DRD3 agonist -7.
`CCc1nc2c(OCC(=O)C(C)(C)C)cccn2c1N(C=O)Cc1ccc(OC)cc1` gave TDP1 cell CPT -15%, TDP1 cell noCPT inconclusive, ClpP mod 1%, IL-1B inflam inh 49, DRD3 antagonist 0 and DRD3 agonist -15.
Screening CCC(=O)c1ccc(OCC(O)CNCCc2ccc(Cl)cc2)cc1 (stereo not drawn) returned TDP1 cell CPT inconclusive, TDP1 cell noCPT inconclusive, ClpP mod 1%, IL-1B inflam inh inconclusive, DRD3 antagonist -20 and DRD3 agonist -5.
Screening CC(CN1CCCC1)OC(=O)c1ccc(Cl)cc1 (stereo not drawn) returned TDP1 cell CPT 4%, TDP1 cell noCPT -2%, ClpP mod -1%, IL-1B inflam inh 2, DRD3 antagonist -54* and DRD3 agonist -25.
`COC(=O)c1c(N)[nH]c(C(=O)c2ccccc2)c1-c1ccc(Br)cc1` gave TDP1 cell CPT 16µM*, TDP1 cell noCPT inconclusive, ClpP mod 2%, IL-1B inflam inh 34, DRD3 antagonist 5 and DRD3 agonist -4.
`O=C(Nc1cccc2cccnc12)c1ccc(-c2cccc(Cl)c2)o1` gave TDP1 cell CPT -28%, TDP1 cell noCPT inconclusive, ClpP mod -14% and DRD3 agonist 1.
Screening COc1ccc(Cl)cc1C(=O)NCCN(C)C returned TDP1 cell CPT -3%, TDP1 cell noCPT -6%, ClpP mod -10%, IL-1B inflam inh 0, DRD3 antagonist -72* and DRD3 agonist -4.
Screening COc1ccc(CNCC(=O)Nc2cccc(S(N)(=O)=O)c2)cc1 returned TDP1 cell CPT -4%, TDP1 cell noCPT -1%, ClpP mod 35µM*, IL-1B inflam inh 17, DRD3 antagonist -6 and DRD3 agonist -16.
Screening NC(=O)C1(N2CCCCC2)CCN(S(=O)(=O)c2cc(Cl)sc2Cl)CC1 returned TDP1 cell CPT -8%, TDP1 cell noCPT -18%, IL-1B inflam inh 2, DRD3 antagonist -7 and DRD3 agonist 0.
